# Measurements taken from PubChem BioAssay (NCATS).
# Values joined by “and” are separate entries in the source; they are usually repeats but may differ in a detail not shown here. Equal entries are not always repeated. Results filed as inconclusive are left out. Entries that show only a call come without a potency. More than one record can exist for a structure, and the calls need not agree. Active and inactive are the calls of the source. Unless noted, calls come from the whole dose curve; as a rule, active = well fitted curve in the direction sought with a large enough effect; inconclusive = small, poorly fitted or top-dose-only effect, or another doubt; inactive = no such curve, though single readings can be large; an effect the other way counts as inactive or inconclusive.
# Tests used:
# [1] = tested on: Zika virus NS2B-NS3 protease; assay: Primary screen GU AMC qHTS for Zika virus inhibitors (AID 1347154); note: nearly all actives have a fitted effect of over 70% in size
# Method in brief: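 Unlinked Zika NS2B hydrophilic domain/NS3 protease domain noncovalent complex (25 nM final) in 10 mM Tris-HCl pH 8.0, 0.01% Tween 20, with AMC peptide substrate. Fluorescence (ex 340, em 450 nm) change over 15 min, room temperature; percent inhibition fitted to 4-parameter Hill equation.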
# [2] = Primary qHTS for small molecule stabilizers of the endoplasmic reticulum resident proteome: Secreted ER Calcium Modulated Protein (SERCaMP) assay (AID 1508630)
# Method in brief: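 GLuc-SERCaMP-expressing SH-SY5Y cells, pretreated 16 h with compound, are challenged with thapsigargin to empty ER calcium stores; after 4 h, coelenterazine is added directly to the medium and luminescence is imaged.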
# [3] = molecular target: Glutathione peroxidase 1 (Homo sapiens) (UniProt P07203); assay: Primary qHTS Assay for Inhibitors of Recombinant Selenoprotein Glutathione Peroxidase 1 (GPX1) (AID 1845191); note: nearly all actives have a fitted effect of over 65% in size
# Method in brief: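 Recombinant GPX1 (10 nM final) was preincubated with compound for 30 min at room temperature, then reacted with 1 mM GSH, 0.5 mM CHP, 0.5 mM NADPH and 100 nM glutathione reductase; NADPH fluorescence (340/450 nm) was read at 0 and 15 min.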
# [4] = molecular target: Cytochrome P450 1A2 (Homo sapiens) (UniProt P05177); assay: p450-cyp1a2 (AID 410; calls by dose curve; note: potency is the fitted concentration of half-maximal effect)
# Sequence of Cytochrome P450 1A2 (Homo sapiens) (P05177 whole entry, looked up): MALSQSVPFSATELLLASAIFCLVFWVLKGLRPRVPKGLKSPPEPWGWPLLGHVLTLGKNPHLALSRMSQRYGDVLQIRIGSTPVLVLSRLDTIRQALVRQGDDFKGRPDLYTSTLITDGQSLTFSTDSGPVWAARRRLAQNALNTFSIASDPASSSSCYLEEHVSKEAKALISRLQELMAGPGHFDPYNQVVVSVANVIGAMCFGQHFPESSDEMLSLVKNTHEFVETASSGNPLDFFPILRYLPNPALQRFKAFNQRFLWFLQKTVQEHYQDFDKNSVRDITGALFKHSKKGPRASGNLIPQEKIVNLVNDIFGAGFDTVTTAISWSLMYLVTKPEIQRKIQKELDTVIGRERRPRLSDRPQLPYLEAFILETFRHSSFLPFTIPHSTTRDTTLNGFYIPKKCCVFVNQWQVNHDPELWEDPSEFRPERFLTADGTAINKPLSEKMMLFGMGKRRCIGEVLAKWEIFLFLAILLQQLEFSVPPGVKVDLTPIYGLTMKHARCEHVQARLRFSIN
# Method in brief: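 Inhibition was calculated relative to 57 uM furafylline (full inhibition). The reaction used human CYP1A2 at 20nM with Luciferin-ME at its Km, 100uM, driven by an NADPH-regenerating system for 60 min at room temperature.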
# [5] = molecular target: Glucocorticoid receptor (Homo sapiens) (UniProt P04150); assay: GR-GFP Redistribution (AID 450;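 active = compounds whose dose series gives a full or clear partial fitted curve of increased nuclear translocation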; note: potency is the fitted concentration of half-maximal effect); conditions: U2OS GR-GFP nuclear translocation, laser cytometry, 2 h
# Sequence of Glucocorticoid receptor (Homo sapiens) (P04150 whole entry, looked up, the tested form may be a part): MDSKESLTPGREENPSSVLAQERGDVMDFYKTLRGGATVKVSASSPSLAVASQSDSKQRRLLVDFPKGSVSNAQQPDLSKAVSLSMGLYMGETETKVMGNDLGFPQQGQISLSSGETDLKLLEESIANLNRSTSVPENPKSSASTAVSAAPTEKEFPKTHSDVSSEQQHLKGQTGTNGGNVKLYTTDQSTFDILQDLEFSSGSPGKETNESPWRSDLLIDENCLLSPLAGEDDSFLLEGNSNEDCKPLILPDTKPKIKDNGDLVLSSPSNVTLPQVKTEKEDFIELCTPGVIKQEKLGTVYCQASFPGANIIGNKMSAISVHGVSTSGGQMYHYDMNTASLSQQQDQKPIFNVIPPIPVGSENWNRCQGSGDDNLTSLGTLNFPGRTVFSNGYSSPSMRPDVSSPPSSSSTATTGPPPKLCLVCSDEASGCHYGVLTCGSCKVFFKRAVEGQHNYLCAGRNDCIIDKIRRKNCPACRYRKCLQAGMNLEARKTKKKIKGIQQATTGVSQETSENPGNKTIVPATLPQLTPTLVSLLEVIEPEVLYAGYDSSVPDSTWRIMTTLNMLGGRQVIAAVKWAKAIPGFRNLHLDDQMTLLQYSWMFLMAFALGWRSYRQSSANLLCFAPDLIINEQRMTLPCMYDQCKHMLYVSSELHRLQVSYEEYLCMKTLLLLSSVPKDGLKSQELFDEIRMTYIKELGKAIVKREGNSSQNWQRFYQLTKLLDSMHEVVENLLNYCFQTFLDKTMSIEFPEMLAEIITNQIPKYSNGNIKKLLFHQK
# [6] = molecular target: Glucocorticoid receptor (Homo sapiens) (UniProt P04150); assay: GR-EFC Redistribution (AID 451; calls by dose curve; note: potency is the fitted concentration of half-maximal effect); conditions: CHO-K1 GR-EFC translocation, beta-gal luminescence, 2 h
# Method in brief: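 CHO-K1 cells stably expressing nuclear-localized β-gal enzyme acceptor and GR fused C-terminally to the enzyme donor fragment; ligand-driven nuclear translocation restores β-gal by complementation. Compounds titrated up to 46 uM final, 2 h at 37 °C; luminescence read.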
# [7] = molecular target: Mitogen-activated protein kinase 10 (Mus musculus) (UniProt Q61831); assay: JNK3 AlphaScreen Assay (AID 530; active = well fitted curve in either direction with a large enough effect, not every such curve was filed as active;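 note: kinase came from lysate of stimulated human HepG2 cells; signal reports phosphorylation of biotinylated GST-cJun 1-79 at Ser73 with 10 µM ATP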)
# Method in brief: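 JNK3 came from HepG2 lysates pre-activated with IL-1beta and TNF-alpha and phosphorylated biotinylated GST-cJun (1-79) at 10 uM ATP, pH 7.6, room temperature. Compounds were titrated. AlphaScreen signal used anti-phospho-cJun (Ser73) antibody.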
# [8] = molecular target: Ubiquitin carboxyl-terminal hydrolase 1 (Homo sapiens) (UniProt O94782); assay: Inhibitors of USP1/UAF1: Pilot qHTS (AID 504865);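 note: rhodamine fluorescence freed from ubiquitin-rhodamine substrate followed over time; top concentration of the series differs between compounds; nearly all actives have a fitted effect of over 35% in size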
# Sequence of Ubiquitin carboxyl-terminal hydrolase 1 (Homo sapiens) (O94782 whole entry, looked up): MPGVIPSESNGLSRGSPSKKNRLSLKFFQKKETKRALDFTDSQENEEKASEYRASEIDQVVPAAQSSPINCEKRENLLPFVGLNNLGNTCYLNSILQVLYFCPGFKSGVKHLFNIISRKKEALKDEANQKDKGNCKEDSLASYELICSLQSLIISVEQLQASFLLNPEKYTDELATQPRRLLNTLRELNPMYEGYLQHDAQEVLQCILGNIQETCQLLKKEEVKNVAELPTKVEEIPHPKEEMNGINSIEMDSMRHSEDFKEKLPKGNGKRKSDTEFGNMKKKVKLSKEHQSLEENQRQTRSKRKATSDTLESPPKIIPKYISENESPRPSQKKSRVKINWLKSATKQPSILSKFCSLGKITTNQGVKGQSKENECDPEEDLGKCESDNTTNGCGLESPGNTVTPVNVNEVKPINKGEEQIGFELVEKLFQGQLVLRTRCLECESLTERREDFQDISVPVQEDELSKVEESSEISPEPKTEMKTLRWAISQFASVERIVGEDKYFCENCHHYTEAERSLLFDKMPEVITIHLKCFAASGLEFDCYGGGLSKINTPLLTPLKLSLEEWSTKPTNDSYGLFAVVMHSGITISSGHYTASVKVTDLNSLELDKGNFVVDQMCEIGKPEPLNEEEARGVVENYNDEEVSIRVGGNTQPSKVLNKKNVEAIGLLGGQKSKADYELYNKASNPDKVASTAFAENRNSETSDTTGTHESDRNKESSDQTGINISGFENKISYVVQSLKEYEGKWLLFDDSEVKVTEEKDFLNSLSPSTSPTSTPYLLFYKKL
# Method in brief: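 USP1/UAF1 complex at 1 nM preincubated 15 min at room temperature with compound, then Ub-Rho substrate added at 150 nM final. Fluorescence (480/540 nm) read kinetically in 50 mM HEPES pH 7.8, 0.5 mM EDTA, 1 mM TCEP, 0.1 mg/ml BSA, 0.01% Tween-20.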
# [9] = molecular target: DNA dC->dU-editing enzyme APOBEC-3G (Homo sapiens) (UniProt Q9HC16); assay: qHTS for inhibitors of Vif-A3G interactions: Validation (AID 588379)
# Sequence of DNA dC->dU-editing enzyme APOBEC-3G (Homo sapiens) (Q9HC16 whole entry, looked up): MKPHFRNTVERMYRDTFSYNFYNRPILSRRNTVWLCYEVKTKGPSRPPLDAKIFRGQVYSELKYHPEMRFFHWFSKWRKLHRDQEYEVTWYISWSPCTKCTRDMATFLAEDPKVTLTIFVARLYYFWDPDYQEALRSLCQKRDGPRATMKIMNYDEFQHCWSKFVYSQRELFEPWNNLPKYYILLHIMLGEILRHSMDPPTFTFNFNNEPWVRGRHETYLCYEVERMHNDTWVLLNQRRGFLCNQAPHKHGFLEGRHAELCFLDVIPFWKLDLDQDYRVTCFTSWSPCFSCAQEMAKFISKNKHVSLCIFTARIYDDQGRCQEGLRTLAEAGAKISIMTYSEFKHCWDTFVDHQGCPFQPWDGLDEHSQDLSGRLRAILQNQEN
# Method in brief: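 HeLa cells stably expressing Vif and A3G-eYFP, 700 cells/well, incubated overnight at 37 deg C, then exposed to compound overnight at 37 deg C. Inhibition of Vif-mediated degradation read as increased yellow fluorescence (Ex 488/Em 500-530) by laser-scanning cytometry.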
# [10] = AP1 Signaling Pathway (AID 357; active = well fitted curve in either direction with a large enough effect, not every such curve was filed as active;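 note: ME-180 reporter cells stimulated with EGF at its EC50 level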); conditions: ME-180 AP-1-bla reporter, EGF-induced, beta-lactamase ratio, 5 h
# Method in brief: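 Titration-series screen for positive or negative modulators of EC50 EGF-induced signaling in ME-180 cells carrying an AP-1-driven beta-lactamase reporter. After 5 hours at 37 degrees Celsius, CCF4 460nm/530nm emission ratio gave %Activity; AC50 values derived.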
# [11] = NFAT Signaling Pathway (AID 444; active = well fitted curve in either direction with a large enough effect, not every such curve was filed as active;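 note: carbachol stimulus at about its EC50 of 1 µM final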); conditions: Jurkat NFAT-bla M1, carbachol, beta-lactamase ratio, 5 h
# Method in brief: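 Jurkat cells carrying an NFAT-driven β-lactamase reporter and co-transfected muscarinic M1 receptor were treated with compound plus carbachol (1 uM final, an EC50 level) for 5 h at 37 °C. CCF4 loading followed for 1 h at RT; 460/530 nm ratio gave %activity.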
# [12] = Stat Signaling Pathway (AID 446; active = well fitted curve in either direction with a large enough effect, not every such curve was filed as active;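 note: ME-180 cervical cancer cells given 40 pM IL-6 alongside compound; SIE-controlled beta-lactamase reporter measured as 460/530 nm FRET emission ratio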); conditions: ME-180 SIE beta-lactamase reporter, IL-6 stimulated, 5 h; at 38 µM (top of the series)
# Method in brief: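 Screening format detects activators and inhibitors alike: ME-180 SIE-bla cells stimulated at 40 pM IL-6 for 5 hrs with compound, then dual-emission beta-lactamase read at 405 nm excitation.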
# [13] = molecular target: 3',5'-cyclic-AMP phosphodiesterase 4B (Homo sapiens) (UniProt Q07343); assay: qHTS Assay for Inhibitors of PDE-IV (AID 607; active = well fitted activation curve with a large enough effect in the main read-out, with a control signal flat, not every such curve was filed as active)
# Sequence of 3',5'-cyclic-AMP phosphodiesterase 4B (Homo sapiens) (Q07343 whole entry, looked up): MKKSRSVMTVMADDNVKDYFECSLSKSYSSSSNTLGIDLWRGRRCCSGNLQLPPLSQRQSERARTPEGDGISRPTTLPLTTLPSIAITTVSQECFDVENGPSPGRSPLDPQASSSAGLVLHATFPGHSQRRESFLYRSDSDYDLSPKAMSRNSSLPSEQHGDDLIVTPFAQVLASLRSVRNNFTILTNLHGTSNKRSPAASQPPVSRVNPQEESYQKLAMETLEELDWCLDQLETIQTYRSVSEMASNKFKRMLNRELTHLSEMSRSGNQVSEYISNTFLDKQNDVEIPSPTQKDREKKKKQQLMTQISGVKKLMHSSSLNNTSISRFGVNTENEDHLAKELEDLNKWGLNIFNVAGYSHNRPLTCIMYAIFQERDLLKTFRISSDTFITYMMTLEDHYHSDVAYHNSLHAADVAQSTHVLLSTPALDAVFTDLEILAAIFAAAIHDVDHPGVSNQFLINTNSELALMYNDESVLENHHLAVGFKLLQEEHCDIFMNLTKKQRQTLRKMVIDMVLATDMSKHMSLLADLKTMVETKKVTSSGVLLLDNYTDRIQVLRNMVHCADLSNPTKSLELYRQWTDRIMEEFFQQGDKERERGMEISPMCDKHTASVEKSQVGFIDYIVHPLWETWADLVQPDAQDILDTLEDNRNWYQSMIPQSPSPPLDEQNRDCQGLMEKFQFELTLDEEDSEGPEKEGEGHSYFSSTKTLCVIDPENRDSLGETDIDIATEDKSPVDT
# Method in brief: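 The readout is membrane depolarisation from a cAMP-sensing CNG channel, detected with a potential dye at ex 535/em 590. Cells were HEK293-derived (endogenous PDE-IV) at 1000 cells/well, titrated up to 22.9 uM final.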
# [14] = molecular target: Guanine nucleotide-binding protein G(i) subunit alpha-1 (Homo sapiens) (UniProt P63096); assay: qHTS Assay for Inhibitors of RGS12 GoLoco Motif Activity (Green Fluorophore) (AID 879);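 note: negative values mean loss of peptide binding seen as reduced polarization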
# Sequence of Guanine nucleotide-binding protein G(i) subunit alpha-1 (Homo sapiens) (P63096 whole entry, looked up): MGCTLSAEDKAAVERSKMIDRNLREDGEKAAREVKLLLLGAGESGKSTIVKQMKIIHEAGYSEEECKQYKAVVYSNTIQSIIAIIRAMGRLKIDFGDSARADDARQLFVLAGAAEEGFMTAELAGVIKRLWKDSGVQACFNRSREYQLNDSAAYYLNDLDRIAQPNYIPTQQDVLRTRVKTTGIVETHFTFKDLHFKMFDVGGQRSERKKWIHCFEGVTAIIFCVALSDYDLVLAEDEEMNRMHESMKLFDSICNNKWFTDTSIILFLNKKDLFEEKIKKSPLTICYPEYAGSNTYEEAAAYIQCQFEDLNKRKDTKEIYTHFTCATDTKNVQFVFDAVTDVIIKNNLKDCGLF
# Method in brief: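 Fluorescence polarization assay: 50 nM Gαi1 with 10 nM FITC-labeled RGS12 GoLoco peptide in 10 mM Tris pH 7.5, 150 mM NaCl, 0.1 mM GDP, 0.05% NP40, 10 min at room temperature with compound.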
# [15] = molecular target: Muscarinic acetylcholine receptor M1 (Rattus norvegicus) (UniProt P08482); assay: qHTS Assay for Antagonists of Acetylcholine Muscarinic M1 Receptor: Measurement of IP-One Response (AID 944); note: nearly all actives have a fitted effect of over 75% in size
# Method in brief: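 Steps: plate transfected CHO-M1 cells overnight; add test compound, 10 min; add carbachol (200 nM, EC80) in stimulation buffer with LiCl; incubate 30 min; add labelled IP1 tracer and anti-IP1 antibody in lysis buffer; read HTRF after 10 min.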
# [16] = molecular target: Pyruvate kinase (Leishmania mexicana) (UniProt Q27686); assay: qHTS Validation Assay for Inhibitors of Leishmania Mexicana Pyruvate Kinase (AID 945)
# Sequence of Pyruvate kinase (Leishmania mexicana) (Q27686 2-499 E452W): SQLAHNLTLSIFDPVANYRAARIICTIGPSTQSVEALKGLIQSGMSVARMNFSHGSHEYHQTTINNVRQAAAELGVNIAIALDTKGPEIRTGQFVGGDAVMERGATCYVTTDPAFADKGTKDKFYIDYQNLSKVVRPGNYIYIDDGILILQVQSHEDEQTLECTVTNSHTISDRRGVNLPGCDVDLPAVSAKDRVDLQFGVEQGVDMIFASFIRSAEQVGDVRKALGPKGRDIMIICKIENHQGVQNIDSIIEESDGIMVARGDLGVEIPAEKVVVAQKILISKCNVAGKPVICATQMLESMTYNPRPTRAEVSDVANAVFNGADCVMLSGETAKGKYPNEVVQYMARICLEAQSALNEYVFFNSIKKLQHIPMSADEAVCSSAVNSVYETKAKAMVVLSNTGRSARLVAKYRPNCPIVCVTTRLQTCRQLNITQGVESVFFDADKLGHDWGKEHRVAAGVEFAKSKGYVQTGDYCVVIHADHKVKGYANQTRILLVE
# Method in brief: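 Read-out: luminescence from PKLight stop/detection reagent, data normalized to DMSO. Reaction: 0.2 nM E451W LmPYK, 0.5 mM PEP, 0.1 mM ADP, pH 7.2, 1 h room temperature.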
# [17] = molecular target: Pyruvate kinase PKM (Homo sapiens) (UniProt P14618); assay: qHTS Assay for Activators of Human Muscle Pyruvate Kinase (AID 954; active = well fitted curve in the direction sought with a large enough effect, not every such curve was filed as active)
# Sequence of Pyruvate kinase PKM (Homo sapiens) (P14618 whole entry, looked up): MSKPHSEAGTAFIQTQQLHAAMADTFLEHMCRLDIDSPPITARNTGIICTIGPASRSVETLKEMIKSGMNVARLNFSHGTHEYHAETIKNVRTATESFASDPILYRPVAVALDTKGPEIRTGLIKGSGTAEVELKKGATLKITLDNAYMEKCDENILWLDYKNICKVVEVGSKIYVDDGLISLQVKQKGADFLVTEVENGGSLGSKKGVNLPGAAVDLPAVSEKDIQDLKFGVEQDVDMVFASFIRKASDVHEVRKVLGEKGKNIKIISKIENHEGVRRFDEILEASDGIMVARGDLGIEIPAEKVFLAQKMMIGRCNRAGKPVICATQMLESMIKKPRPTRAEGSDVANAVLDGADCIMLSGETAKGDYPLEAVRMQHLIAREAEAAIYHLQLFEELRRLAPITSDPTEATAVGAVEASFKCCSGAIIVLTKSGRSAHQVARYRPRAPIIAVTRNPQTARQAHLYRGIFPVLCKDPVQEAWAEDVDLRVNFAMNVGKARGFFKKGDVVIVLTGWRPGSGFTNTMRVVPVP
# Method in brief: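 Reaction: 0.1 nM purified PKM2 with 0.5 mM phosphoenolpyruvate and 0.1 mM ADP, room temperature, 1 h. Readout: luciferase-based ATP luminescence after stop reagent. Activators judged against a 0.3 nM enzyme column.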
# [18] = molecular target: Alpha-galactosidase A (Homo sapiens) (UniProt P06280); assay: Counterscreen for Glucocerebrosidase Inhibitors: qHTS Assay for Human alpha-Galactosidase at pH 4.5 (AID 992)
# Sequence of Alpha-galactosidase A (Homo sapiens) (P06280 whole entry, looked up): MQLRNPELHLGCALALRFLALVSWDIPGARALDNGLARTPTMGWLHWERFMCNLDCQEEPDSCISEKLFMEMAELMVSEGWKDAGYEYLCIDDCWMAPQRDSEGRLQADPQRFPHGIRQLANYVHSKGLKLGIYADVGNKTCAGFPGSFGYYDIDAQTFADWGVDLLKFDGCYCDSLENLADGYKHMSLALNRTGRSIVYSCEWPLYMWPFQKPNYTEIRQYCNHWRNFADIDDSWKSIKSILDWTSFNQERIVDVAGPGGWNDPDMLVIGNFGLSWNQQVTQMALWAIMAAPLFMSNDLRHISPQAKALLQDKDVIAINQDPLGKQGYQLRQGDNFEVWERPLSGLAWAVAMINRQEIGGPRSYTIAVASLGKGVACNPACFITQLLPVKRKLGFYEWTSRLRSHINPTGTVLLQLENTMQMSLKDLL
# Method in brief: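 Concentration-response curves (0.7 nM to 77 uM final) were modeled with the Hill equation to give AC50. Reactions: 2 nM enzyme, 80 uM fluorogenic alpha-galactoside, pH 4.5 citric acid buffer, 20 min, room temperature.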
# [19] = molecular target: alpha-glucosidase (Oryza sativa, rice) (UniProt Q653V4); assay: Counterscreen for Glucocerebrosidase Inhibitors: qHTS Assay for Rice alpha-Glucosidase at pH 5.0 (AID 997)
# Method in brief: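 Rice alpha-glucosidase (4 nM final) with 400 uM 4-methylumbelliferyl-alpha-D-glucopyranoside in citrate buffer pH 5.0, 20 min at room temperature, stopped at pH 10; fluorescence 365/440 nm, compounds 0.7 nM–77 uM, AC50 from Hill fits.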
# [20] = molecular target: Cytochrome P450 3A4 (Homo sapiens) (UniProt P08684); assay: qHTS Assay for Inhibitors and Substrates of Cytochrome P450 3A4 (AID 884); note: nearly all actives have a fitted effect of over 50% in size
# Method in brief: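 20 nM human CYP3A4 with 25 uM Luciferin-PPXE (at KM) in 200 mM KPO4, preincubated 10 min with compound; NADPH regeneration started a 60 min RT reaction. Luciferin detected by luminescence, normalized to 57 uM ketoconazole as full inhibition.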
# [21] = molecular target: Phospholipid hydroperoxide glutathione peroxidase GPX4 (Homo sapiens) (UniProt P36969); assay: Primary qHTS Assay for Inhibitors of Recombinant Selenoprotein Glutathione Peroxidase 4 (GPX4) (AID 1845192); conditions: outcome: dose series up to 50 µM unless noted; note: nearly all actives have a fitted effect of over 65% in size
# Method in brief: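 GR-coupled readout: 100 nM GR, 1 mM GSH, 0.5 mM NADPH; NADPH fluorescence (ex 340/em 450 nm) read at t=0 and after 15 min RT. GPX4 200 nM, preincubated 30 min with compound; substrate 0.5 mM CHP.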
structure (smiles),measurement,setting,value
Cc1ccc(NC2=CC(=O)c3sc(C)nc3C2=O)cc1,Potency,[1],inactive
same,Potency,[2],inactive
same,Potency,[3],inactive
CCCCNC(=O)[C@@H]1Cc2ccccc2N1C(=O)[C@H](N)CC,Potency,[4],20 µM (active)
same,Potency,[5],> 46 µM (inactive)
same,Potency,[6],> 46 µM (inactive)
same,Potency,[7],inactive
same,Potency,[8],inactive
same,Potency,[9],inactive
same,Potency,[1],inactive
same,Potency,[2],inactive
C[C@@H]1CCN=C(N)S1,"activity change, negative = inhibition",[10]; at 38 µM (top of the series),12.9% (inactive)
same,Potency,[4],inactive and 39.8 µM (active)
same,"activity change, negative = inhibition",[11]; at 38 µM (top of the series),2.83% (inactive)
same,"activity, negative = inhibition",[12],9.1% (inactive)
same,Potency,[5],> 46 µM (inactive)
same,Potency,[6],> 46 µM (inactive)
same,Potency,[7],inactive
same,Potency,[13],inactive
same,outcome,[14],inactive
same,Potency,[15],inactive
same,Potency,[16],inactive
same,outcome,[17],inactive
same,outcome,[18],inactive
same,outcome,[19],inactive
same,Potency,[9],inactive
same,Potency,[1],inactive
same,Potency,[2],inactive
Cc1cccc([C@@H]2CN(C)CCc3c2cc(O)c(O)c3Cl)c1,Potency,[4],inactive
same,"activity change, negative = inhibition",[11]; at 38 µM (top of the series),-15% (inactive)
same,"activity, negative = inhibition",[12],11.4% (inactive)
same,Potency,[5],> 46 µM (inactive)
same,Potency,[6],> 46 µM (inactive)
same,Potency,[13],inactive
same,outcome,[14],inactive
same,Potency,[20],inactive
same,Potency,[16],inactive
same,outcome,[17],inactive
same,outcome,[18],inactive
same,outcome,[19],inactive
same,Potency,[9],inactive
same,Potency,[1],inactive
same,Potency,[2],inactive
CCCCCC#CCC#CCC#CCC#CCCCC(=O)O,"activity change, negative = inhibition",[10]; at 17.2 µM (top of the series),-11.4% (inactive)
same,"activity change, negative = inhibition",[11]; at 17.2 µM (top of the series),-2.11% (inactive)
same,Potency,[5],> 20.6 µM (inactive)
same,Potency,[1],inactive
same,Potency,[2],inactive
COc1cc([C@@H]2c3cc4c(cc3C(O[C@@H]3O[C@@H]5CO[C@@H](c6cccs6)OC5[C@H](O)[C@H]3O)C3COC(=O)[C@@H]32)OCO4)cc(OC)c1O (some centres undefined),Potency,[1],inactive
same,Potency,[2],inactive
same,Potency,[3],inactive
same,Potency,[21],inactive
COC(=O)Nc1ccc2[nH]cc(CCNC(C)=O)c2c1,Potency,[4],0.316 µM (active)
same,Potency,[5],> 46 µM (inactive)
same,Potency,[6],> 46 µM (inactive)
same,Potency,[7],inactive
same,Potency,[13],inactive
same,Potency,[8],inactive
same,Potency,[9],inactive
same,Potency,[1],inactive
same,Potency,[2],inactive
CCC(=O)N[C@@H]1CCc2cccc(OC)c2C1,Potency,[4],12.6 µM (active)
same,Potency,[5],> 46 µM (inactive)
same,Potency,[6],> 46 µM (inactive)
same,Potency,[7],inactive
same,Potency,[13],inactive
same,Potency,[8],inactive
same,Potency,[9],inactive
same,Potency,[1],inactive
same,Potency,[2],inactive
OC[C@@H](O)COc1cccc2ccccc12,Potency,[4],0.631 µM (active)
same,Potency,[5],> 46 µM (inactive)
same,Potency,[6],> 46 µM (inactive)
same,Potency,[7],inactive
same,Potency,[13],inactive
same,Potency,[8],inactive
same,Potency,[9],inactive
same,Potency,[1],inactive
same,Potency,[2],inactive
